A word on the inhibition: it is the relative decrease from the control value, in per cent.

The nature of this experiment: cell-free HIV fusion peptide-binding blockers – biochemical, uHTS, fluorescence dequenching, primary screen (AID 1986). The conditions noted are these: 30 min, stronger effect = higher value.
[1] abbreviates: measured here: repeat confirmation average inhibition, at 18.6 µM.

The structures appear in SMILES notation. Several values for one entry are separate records, joined by “and”; a condition that tells them apart may be missing. Identical values can stand only once. Screen size: about 290,000 compounds; about 890 (0.31%) were called active. Rule as the data show it: active = inhibition mostly above about 52% (no sharp cut-off); inactive = mostly below about 76%. Many of the other results were omitted from the sample, so actives are more common in it than they were.

Turning to `O=P(/C(=N/O)N1CCOCC1)(N1CCOCC1)N1CCOCC1`, the inhibition (at 20 µM) is 2.4% (inactive).

For `CCOC(=O)C1CCN(C(C)C(=O)c2c(C)[nH]c3cc(C)ccc23)CC1` (configuration not stated), the inhibition (at 20 µM) was 8.4% (inactive).

As to `CCC1CCCCN1P(=O)(c1ccc(C)o1)C(C)(C)C` (configuration not stated), where the note is “at 20 µM”, the inhibition was 5.9% (inactive).

On to `CCc1cc(=O)oc2c(C)c(OCC(=O)N3C[C@H]4C[C@@H](C3)c3cccc(=O)n3C4)ccc12`, for which the inhibition (at 20 µM) is 1.3% (inactive).

For `O=C(C1c2ccccc2C(=O)N2CCc3ccccc3C12)N1CCC2(CC1)OCCO2` (configuration not stated), the inhibition (at 20 µM) was -2.3% (inactive).

Turning to `COc1ccc(CCNCc2cccn2C)cc1`, the inhibition (at 20 µM) was -1.8% (inactive).

For `NC(=O)c1cn(C2CCCCC2)c2ccccc2c1=O`, the inhibition (at 20 µM) is -1.7% (inactive).

Consider `CCCCCC(=O)N[C@@H](c1ccccc1)[C@@H](O)C(=O)O[C@H]1C[C@@]2(O)[C@@H](OC(=O)c3ccccc3)C3[C@](C)(C(=O)[C@H](O)C(=C1C)C2(C)C)[C@@H](OC1OCC(O)C(O)C1O)C[C@H]1OC[C@@]31OC(C)=O` (some centres not stated), for which the inhibition (at 20 µM) is 0% (inactive).

For `O=C1NC(=O)N(c2ccc3c(c2)OCO3)C(=O)/C1=C/c1cccs1`, the inhibition (at 20 µM) was 12.1% (inactive).

Turning to `O=C1NC(=O)N(c2ccc3c(c2)OCO3)C(=O)/C1=C/c1ccc(N2CCCCC2)o1`, for the setting “at 20 µM”, the inhibition is 0.8% (inactive).

Turning to `O=C1NC(=O)N(c2ccc3c(c2)OCO3)C(=O)/C1=C/c1ccc(N2CCCC2)o1`, the inhibition is 111% (active) (at 20 µM) and 89.9% under setting [1].

With `O=C1NC(=O)N(c2ccc3c(c2)OCO3)C(=O)/C1=C\c1ccc(N2CCCCC2)o1`, the inhibition is, setting by setting: (at 20 µM) 112% (active); under setting [1], 70.4%.

On to `O=C1NC(=O)N(c2ccc3c(c2)OCO3)C(=O)/C1=C\c1ccc(-c2ccccc2C(=O)O)o1`, for which the inhibition (at 20 µM) is 22.4% (inactive).

`CCOc1ccc(N2C(=O)NC(=O)/C(=C\c3ccc(N4CCCCC4)o3)C2=O)cc1`: the inhibition (at 20 µM) was 152% (inactive).

In the case of `CC(C)Cc1nnc(NC(=O)CCC(=O)N2CCC3(CC2)OCCO3)s1`, under “at 20 µM”, the inhibition was -0.2% (inactive).

On to `FC(F)(F)c1ccccc1NC1=NCCCS1`, for which the inhibition (at 20 µM) is -1% (inactive).

`O=C1NC(=O)N(c2ccc(Cl)cc2)C(=O)/C1=C\c1ccc(Sc2nc3ccccc3[nH]2)o1`: the inhibition was 60.1% (inactive) (at 20 µM) and 26% under setting [1].

As for `O=C1NC(=O)N(c2cccc(Cl)c2)C(=O)/C1=C\c1ccc(Sc2nc3ccccc3[nH]2)o1`, the inhibition (at 20 µM) was 78.9% (active).

Regarding `O=C1NC(=O)N(c2ccccc2F)C(=O)/C1=C/c1ccc(Sc2nc3ccccc3[nH]2)o1`, the inhibition (at 20 µM) is 39% (inactive).

In the case of `CC1CC2(O)c3no[n+]([O-])c3CCC2N1O` (configuration not stated), the inhibition (at 20 µM) was 1.4% (inactive).

`Cc1nc2ccc(Cl)cc2c(=O)n1-c1ccc([N+](=O)[O-])cc1`: for the setting “at 20 µM”, the inhibition was -1.1% (inactive).

For the compound `N#Cc1c(/N=C/c2ccc(O)cc2O)sc2c1C1CCN2CC1`, where the note is “at 20 µM”, the inhibition is 3% (inactive).

`CCN(CC)c1ccc(/C=N/c2sc3c(c2C#N)C2CCN3CC2)c(O)c1`: the inhibition (at 20 µM) is 120% (active) and the inhibition under setting [1] came to 193%.

`CC(=O)c1c(C)n(Cc2ccccc2Cl)c2ccc(O)cc12`: for the setting “at 20 µM”, the inhibition is -2.4% (inactive).

Take `Fc1ccc(Cn2nnnc2C(c2ccc(F)cc2)N2CC=C(c3ccc(F)cc3)CC2)cc1` (configuration not stated): under “at 20 µM”, the inhibition was -1.1% (inactive).

As for `CCCCn1c(O)c(/C=C2\C=Nc3ccccc32)c(=O)[nH]c1=O`, the inhibition (at 20 µM) is 78.2% (active).

Turning to `O=c1[nH]c(=O)n(CC2CCCO2)c(O)c1/C=C1\C=Nc2ccccc21` (configuration not stated), the inhibition (at 20 µM) was 5.1% (inactive) and 14.6% (inactive).

Consider `CCOc1ccc(-n2c(O)c(/C=C3\C=Nc4ccccc43)c(=O)[nH]c2=O)cc1`, for which the inhibition (at 20 µM) was 166% (inactive).

For `C=CCn1c(O)c(/C=C2\C=Nc3ccccc32)c(=O)[nH]c1=O`, the inhibition (at 20 µM) is 12.9% (inactive).

Regarding `O=c1[nH]c(=O)n(-c2ccccc2F)c(O)c1/C=C1\C=Nc2ccccc21`, the inhibition (at 20 µM) is 20.7% (inactive).

Turning to `O=c1[nH]c(=O)n(Cc2ccccc2)c(O)c1/C=C1\C=Nc2ccccc21`, the inhibition is, setting by setting: (at 20 µM) 102% (active); under setting [1], 66.2%.

Turning to `CCOP(=O)(OCC)/C(C#N)=C/c1ccoc1`, the inhibition (at 20 µM) was 13.5% (inactive).

Turning to `CC(=O)c1ccccc1NC(=O)C1C2CCC(O2)C1C(=O)O` (configuration not stated), the inhibition (at 20 µM) was 0% (inactive).

In the case of `O=C1Nc2ccc(Br)cc2C(c2ccc(Cl)cc2)=NC1O` (configuration not stated), the inhibition (at 20 µM) was -1.3% (inactive).

Turning to `CN1CCC(C)(O)C2CCCCC21` (configuration not stated), the inhibition (at 20 µM) is -1.3% (inactive).

For `Cc1cc(NC(=O)C(Cl)(Cl)Cl)no1`, the inhibition (at 20 µM) was 1% (inactive).

Regarding `CCOC(=O)C1C(=O)N(C)C2(C)CC1c1ccccc1O2` (configuration not stated), the inhibition (at 20 µM) was 1.4% (inactive).

As to `CN1C(=O)/C(=C\c2ccc(N3CCCCCC3)cc2)C(=O)NC1=S`, for the setting “at 20 µM”, the inhibition was 1.7% (inactive).

In the case of `CN1C(=O)/C(=C/c2ccc(N3CCCCCC3)o2)C(=O)NC1=S`, the inhibition reads like this: (at 20 µM) 103% (active); under setting [1], 52.7%.

As to `CCN(CC)c1ccc(/C=C2\C(=O)NC(=S)N(C)C2=O)o1`, the inhibition (at 20 µM) is 149% (inactive).

Take `CN1C(=O)C(=Cc2ccc(Sc3ccccc3)o2)C(=O)N(C)C1=O`: the inhibition (at 20 µM) was 15.9% (inactive).

As for `CN1C(=O)/C(=C\c2ccc(N3CCCCC3)o2)C(=O)NC1=S`, the inhibition (at 20 µM) was 151% (inactive).

Take `CCOc1cccc(N2C(=O)/C(=C/c3ccco3)C(=O)NC2=S)c1`: the inhibition (at 20 µM) was 15.4% (inactive).

As to `Cc1ccccc1N1C(=O)NC(=O)/C(=C\c2cc(Br)c(N3CCOCC3)o2)C1=O`, where the note is “at 20 µM”, the inhibition is 147% (inactive).

In the case of `Cc1ccccc1N1C(=O)NC(=O)/C(=C/c2ccc(N3CCOCC3)o2)C1=O`, the inhibition is 124% (active) (at 20 µM) and 80.2% under setting [1].

For `O=C1NC(=S)N(c2ccccc2)C(=O)/C1=C/c1ccco1`, for the setting “at 20 µM”, the inhibition is 29.6% (inactive).

Regarding `Cc1ccccc1N1C(=O)/C(=C/c2ccco2)C(=O)NC1=S`, the inhibition (at 20 µM) was 76.1% (active).

Regarding `CCN(CC)c1ccc(C=C2C(=O)N(C)C(=S)N(C)C2=O)o1`, the inhibition reads like this: (at 20 µM) 91% (active); under setting [1], 50.9%.

As for `O=C1NC(=O)C(=Cc2ccc(N3CCOCC3)o2)C(=O)N1`, the inhibition (at 20 µM) was 127% (inactive).

(Values after PubChem BioAssay AID1986 (Sanford-Burnham Center for Chemical Genomics, 2009).)
